Screening results as filed in PubChem.
VACV mCherry inh – inhibitors of vaccinia virus infection (mCherry reporter signal). AID 720579. Potency, µM (titrated, usually from 36.5 µM), inactives show at the highest dose activity change, negative = inhibition, most hits filed as inhibitors. Vaccinia virus mCherry reporter infection, fluorescence. 0.63% of 310,000 active; calls by dose curve; tested in A549 cells; further: potency means the concentration at half of the fitted maximal effect; nearly all actives have a fitted effect of over 35% in size
LASV entry inh – blocks Lassa virus binding to or entry into cells | Lassa virus pseudotype entry inhibition, cell reporter | Potency, µM (top dose mostly 37.9 µM), without a hit: top-dose activity change, negative = inhibition, most hits filed as inhibitors | 1.2% of 300,000 active; calls by dose curve; tested in HEK293 cells; further: potency means the concentration at half of the fitted maximal effect; nearly all actives have a fitted effect of over 50% in size
Marburg entry inh – blocks Marburg virus binding to or entry into cells; Marburg virus pseudotyped entry inhibition, cell reporter; Potency, µM (highest dose often 37.8 µM), inactives show at the highest dose activity change, negative = inhibition, hits mostly inhibitors; 1.8% of 300,000 active; calls by dose curve; tested in HEK293 cells; further: potency means the concentration at half of the fitted maximal effect
Vaccinia Venus – inhibitors of vaccinia virus (Venus reporter) | Potency, µM (top dose mostly 36.5 µM), for inactives: top-dose activity change, negative = inhibition, most hits filed as inhibitors | 0.46% of 330,000 active | AID 720580 | Vaccinia virus Venus reporter expression, fluorescence; calls by dose curve; tested in A549 cells; further: potency means the concentration at half of the fitted maximal effect; nearly all actives have a fitted effect of over 30% in size
FMDV inh – foot and mouth disease virus antiviral activity | FMDV antiviral cell-based qHTS | Potency, µM (top dose mostly 57.9 µM), for the others: top-dose activity change, negative = inhibition, most hits filed as inhibitors | 1.2% of 410,000 active | AID 1159524; calls by dose curve; tested in HEK293T cells; further: read-out not given here; potency means the concentration at half of the fitted maximal effect; nearly all actives have a fitted effect of over 45% in size
HCMV inh – inhibitors of human cytomegalovirus. HFF cells, HCMV-luciferase reporter, 72 h; active compounds read low. activity change, negative = inhibition, % at 57.5 µM. 4.5% of 410,000 active. AID 1259415; in the data active means activity change below about -60%; inconclusive means no clear call, values can overlap the other calls; inactive means above about -39%
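Steps: HFFs plated, 16 h 37C; compounds added; HCMV-luciferase added to MOI 1 PFU/cell; 72 h 37C; OneGlo reagent, 5 min room temperature; luminescence read, normalized to controls.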
* = called active by the depositor; [ ] = remark or other dose. A selection: hits, their analogues and other compounds. The true share with any hit is near 6.5%. On the % scale 0 is the no-effect control and ±100 the full control effect.

Results for COCCn1c(C)cc(C(=O)CSc2ccc(NC(C)=O)cc2)c1C ?
LASV entry inh: -9%; Marburg entry inh: -12%; FMDV inh: 13%; HCMV inh: 20

How did CCOc1cc(/C=C\[N+](=O)[O-])ccc1OCC(=O)Nc1ccccc1C do in these assays?
VACV mCherry inh: -13%; Marburg entry inh: 0%; Vaccinia Venus: inconclusive; FMDV inh: 25µM*

How did COc1cccc(/C=C/C(=O)c2c(O)cc(C)oc2=O)c1O do in these assays?
VACV mCherry inh: -24%; LASV entry inh: -11%; Marburg entry inh: inconclusive; Vaccinia Venus: -11%; FMDV inh: 20µM*; HCMV inh: -97*

What do the screens show for `O=C(O)CSc1nnc(-c2cccc(S(=O)(=O)N3CCCCC3)c2)o1`?
VACV mCherry inh: 9%; LASV entry inh: 5%; Marburg entry inh: 18%[46.1 µM]; Vaccinia Venus: -3%; FMDV inh: -9%; HCMV inh: 7

How did COc1cccc(NC(=O)Nc2ccc3nc(N4CCN(C)CC4)cc(C)c3c2)c1 do in these assays?
VACV mCherry inh: inconclusive; LASV entry inh: -12%[46.1 µM]; Vaccinia Venus: -21%; FMDV inh: 7%; HCMV inh: -101*

How did COc1cccc(CN(C)C(=O)c2cccc(S(=O)(=O)N3CCN(c4ccccc4)CC3)c2)c1OC do in these assays?
Marburg entry inh: 0%; FMDV inh: 18µM*; HCMV inh: -70*

Results for O=C(c1ccccc1Br)N(CCc1ccccc1)C(CCc1ccccc1)c1nc2ccccc2[nH]1 (centres undefined) ?
HCMV inh: -6

Results for CC1(C)CC(=O)/C(=C\c2cccc([N+](=O)[O-])c2)C(C)(C)N1 ?
VACV mCherry inh: inconclusive; LASV entry inh: inconclusive; Marburg entry inh: inconclusive; Vaccinia Venus: -19%; FMDV inh: inconclusive; HCMV inh: -86*

Results for CN1/C(=C/c2cccc[n+]2CCO)Sc2ccccc21 ?
VACV mCherry inh: inactive; LASV entry inh: -1%; Marburg entry inh: -24%; Vaccinia Venus: -1%; FMDV inh: -16%; HCMV inh: inconclusive

What do the screens show for `O=C(O)CCn1cc(/C=C/C(=O)c2ccc(Cl)cc2)c(-c2ccc(Br)cc2)n1`?
VACV mCherry inh: -5%; LASV entry inh: -26%; Marburg entry inh: -25%; Vaccinia Venus: -9%; FMDV inh: 16µM*; HCMV inh: -25

Results for Cc1ccc(NC(=O)CSc2nn(-c3ccc(Cl)cc3)c(=S)s2)cc1S(=O)(=O)N(C)C ?
VACV mCherry inh: inconclusive; LASV entry inh: 11µM*; Marburg entry inh: inconclusive; Vaccinia Venus: inconclusive; FMDV inh: inconclusive; HCMV inh: -83*

Results for O=C1NC(=S)NC(=O)C1=Cc1ccc(Br)s1 ?
FMDV inh: inconclusive; HCMV inh: -100*

Results for CN1C(=O)/C(=C\C(=O)c2cccs2)c2ccccc21 ?
VACV mCherry inh: inactive; LASV entry inh: -10%; Marburg entry inh: inconclusive; Vaccinia Venus: -5%; FMDV inh: 22µM*; HCMV inh: -99*

How did Cc1ccc(CCNC(=O)C(C)n2nc(C)c3c(C)n(-c4ccccc4)nc3c2=O)cc1 (centres undefined) do in these assays?
VACV mCherry inh: -10%; LASV entry inh: 3%[46.1 µM]; Marburg entry inh: 9%[46.1 µM]; Vaccinia Venus: -11%; FMDV inh: 10%; HCMV inh: -31

Results for Cc1noc(NS(=O)(=O)c2ccc(NC(=O)COc3ccccc3Br)cc2)c1C ?
VACV mCherry inh: -8%; LASV entry inh: inconclusive; Vaccinia Venus: 7%; FMDV inh: -8%; HCMV inh: 8

What do the screens show for `CCOC(=O)CSc1nc2ccsc2c(=O)n1C1CCN(C(=O)OCC)CC1`?
LASV entry inh: -17%; Marburg entry inh: inconclusive; FMDV inh: 7%; HCMV inh: 6

Results for Cc1cc(C2=NNC(=NC3CCCCC3)SC2)c(C)n1-c1c(C)n(C)n(-c2ccccc2)c1=O ?
VACV mCherry inh: -21%; LASV entry inh: 3%; Marburg entry inh: -41%; Vaccinia Venus: -30%; FMDV inh: -1%; HCMV inh: -22

Results for CCN(CC)Cc1cc(Nc2c3ccccc3nc3c4ccccc4n(C)c23)cc(CN(CC)CC)c1O ?
VACV mCherry inh: -21%; LASV entry inh: 11µM*; Marburg entry inh: inconclusive; Vaccinia Venus: 11µM*; FMDV inh: -18%; HCMV inh: -25

How did CCOC(=O)/C(=C\c1ccccc1)NC(=O)c1ccccc1 do in these assays?
FMDV inh: 0%; HCMV inh: -11
